p53 PUMA act: mutant p53 pathway re-activators, primary screen, cell-based, SW480, luciferase, single point, HTS. SW480 PUMA-promoter luciferase, p53 mutant reactivation. activation, % at 9.98 µM. 28,000 tested, 1.5% active; in the data active = activation above about 52%; inconclusive = no clear call, values can overlap the other calls
STK33 kin inh: STK33 kinase inhibitors, primary screen, biochemical, luminescence, ADP-Glo, MBP substrate | Serine/threonine-protein kinase 33 (Homo sapiens), Q9BYT3 | inhibition, % at 12.5 µM | 27,000 tested, 0.44% active | AID 2322, 2010; in the data active = inhibition above about 20%; inconclusive = no clear call, values can overlap the other calls
ID4 SMM: binders of human ID4 protein, primary screen, biochemical, small molecule microarray, single point; Flag-ID4 binding, fluorescence F/B; calls only; DNA-binding protein inhibitor ID-4 (Homo sapiens), P47928; 31,000 tested, 1.2% active; call rule not given here;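 note: a binder raises fluorescence above local background on the spot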
Target sequence (P47928 whole entry, looked up): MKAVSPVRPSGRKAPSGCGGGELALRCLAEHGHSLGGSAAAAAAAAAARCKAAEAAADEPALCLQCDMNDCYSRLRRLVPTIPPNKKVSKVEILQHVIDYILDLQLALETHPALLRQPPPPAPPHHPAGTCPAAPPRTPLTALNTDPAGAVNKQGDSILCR
Numbers without * were called inactive; i = inactive; ? = inconclusive; . = no result given; + = active, no number. Rows were chosen to be rich in hits. Some 2% of all compounds tested hit in one or more screens of this group.

SMILES	p53 PUMA act	STK33 kin inh	ID4 SMM
CCOc1ccc2c(c1)sc(=NC(=O)c1ccc(S(=O)(=O)N3CCCCC3C)cc1)n2CC (configuration not stated)	.	0	.
O=S(=O)(N[C@@H]1CCCN(Cc2ccc(OCCO)cc2)C1)c1ccc2ccccc2c1	.	.	i
C[C@@H]1CN([C@@H](C)CO)S(=O)(=O)c2ccc(C3=CCCC3)cc2O[C@@H]1CN(C)Cc1cccc(C(=O)O)c1	3	.	+
C/C=C1/C(=O)O[C@]2(C)C[C@@H]3OC(=O)C(COC)[C@]34O[C@@]12CC[C@@](C)(O)CC4=O (some centres not stated)	17	0	.
COc1ccc(OC)c(NC(=O)Cc2ccc(OC)c(OC)c2)c1	-6	2	i
CNC[C@@H]1Oc2ccc(NS(C)(=O)=O)cc2C(=O)N([C@@H](C)CO)C[C@@H]1C	.	-1	.
Cc1ccc2nsnc2c1S(=O)(=O)N1CCN(CCc2ccccc2)CC1	-1	-1	i
COc1ccc(-c2cc(C)nc(SCC(=O)Nc3cccc(Cl)c3Cl)n2)cc1	13	-1	+
COC(=O)c1ccc(CSc2n[nH]c(-c3ccccc3OC)n2)o1	-14	2	i
O=C(COc1ccccc1)Nc1ccc([N+](=O)[O-])cc1O	3	4	i
Fc1ccccc1OCCCCSc1ncccn1	31	-4	i
CCCCCCCCCC/C=C\CCCCCCCc1cccc(O)c1C(=O)O	.	-13	.
O=C(c1cn(-c2ccccc2)nc1-c1cc2ccccc2oc1=O)n1nnc2ccccc21	8	1	i
OCC1(CO)COC(COc2ccccc2)=N1	2	.	+
Cc1ccccc1CN1C(=O)C(O)(CC(=O)c2ccncc2)c2cc(Cl)ccc21 (configuration not stated)	1	-6	i
O=S(=O)(N[C@@H]1CCCN(Cc2ccc(OCCO)cc2)C1)c1cccc(F)c1	.	-3	+
COc1ccc([Si](C)(C)[C@@H]2[C@@H](CCn3cc(CCO)nn3)O[C@]3(C(=O)N(Cc4ccc(N5CCOC5=O)cc4)c4ccccc43)[C@H]2C)cc1	.	24*	i
Cc1nc(-c2ccccc2)sc1-c1nnc(-c2cccc3ccccc23)o1	8	.	i
Cc1ccccc1-n1c(SCC(N)=O)nc2ccccc2c1=O	14	0	i
Cc1cc(S(=O)(=O)NCC(=O)O)ccc1F	-5	0	i
C[C@@H]1CN([C@@H](C)CO)C(=O)c2cc(NS(=O)(=O)c3ccccc3)ccc2O[C@@H](C)CCCCO[C@H]1CN(C)C(=O)c1ccncc1	8	.	i
COc1ccc(-c2nc(SCC(=O)Nc3cccc(C(F)(F)F)c3)n[nH]2)cc1	-9	3	i
Cc1cccc(OCC(=O)NC(=S)Nc2ccc(C)cc2O)c1	-1	6	i
COc1cc(CNC2CCCC2)ccc1OCC(N)=O	4	2	i
Cc1ccc(OCC(=O)Nc2cccc3ncccc23)c(C)c1	7	0	i
SMILES	p53 PUMA act	STK33 kin inh	ID4 SMM
Cc1ccccc1NC(=O)COc1ccc(-c2nc3sc4c(c3c(=O)[nH]2)CCCC4)cc1	8	1	i
Cc1ccc(OC(=O)OCSc2nn[nH]n2)cc1	.	-1	.
Cc1ccc(C(=O)Nc2cccc(OC(=O)c3cc(S(=O)(=O)N4CCCCC4)ccc3Cl)c2)cc1	1	0	+
CNC[C@@H]1Oc2ccc(NC(=O)CCN3CCOCC3)cc2CC(=O)N([C@H](C)CO)C[C@H]1C	6	1	i
O=C1c2cccc3cccc(c23)C(=O)N1CCCSc1n[nH]c(-c2ccc(F)cc2)n1	55*	-4	i
CC(=O)n1nc(-c2ccc(Cl)cc2)nc1NCc1ccco1	148*	2	i
O=C(Nc1ccc(F)cc1)C1CC(=O)n2cnnc2N1 (configuration not stated)	-5	0	+
CNC[C@@H]1Oc2ccc(NC(=O)Nc3cccc4ccccc34)cc2CC(=O)N([C@@H](C)CO)C[C@H]1C	0	.	+
Cc1ccccc1-c1nc2cc(NC(=O)COc3ccc(Cl)cc3)ccc2o1	71*	-4	i
O=C(NCc1ccco1)c1cncc(Br)c1	-11	4	i
O=C1CC2(CCCC2)CC(=O)N1CCCCN1CCN(c2ncccn2)CC1	.	1	i
Cc1cccc(NC(=O)CCC(=O)O)c1	-6	-4	i
Cc1cc(=O)oc2cc(NC(=S)NCc3ccccn3)ccc12	81*	2	i
COc1cc(CNC23CC4CC(CC(C4)C2)C3)ccc1OCC(N)=O	-5	9	+
c1cnc(SCCCCOc2ccc3c(c2)CCC3)nc1	71*	-4	i
C[C@H]1CN([C@@H](C)CO)C(=O)c2cccc(N(C)C)c2O[C@@H]1CN(C)S(=O)(=O)c1ccc(Cl)cc1	-4	.	+
Cc1c(Cl)cccc1NC(=O)CSc1nc(-c2ccccc2)cs1	12	0	i
COc1ccc(C(=O)NCC(=O)Nc2cc(OC)ccc2OC)cc1	1	0	+
C[C@H]1CC[C@@H]2[C@@H](C(=O)c3c(O)c([C@]4(O)CC[C@@H](O)[C@H]5O[C@H]54)cn(O)c3=O)[C@@H](C)C=C[C@H]2C1	.	-5	.
Clc1ccc(CSc2nnc(-c3cccs3)n2Cc2ccco2)c(Cl)c1	5	0	i
O=C(CSc1nnc(-c2cccs2)n1-c1ccc(Cl)cc1)c1ccc(Cl)cc1	6	2	i
O=C(O)c1ccc2c3c1cccc3c(=O)n1c3ccccc3nc21	.	70*	.
O=C(O)COc1ccc(S(=O)(=O)NC2CCCCC2)cc1Cl	5	-3	i
COCCNC(=O)c1ccccc1-c1nc(-c2ccc(Cl)cc2)no1	59*	2	i
Cc1ccccc1OCC(=O)Nc1cccc(NC(=O)C(C)C)c1	62*	-5	i
SMILES	p53 PUMA act	STK33 kin inh	ID4 SMM
CC(CC(N)=O)OC(=O)c1cc(Cl)cc(O)c1O (configuration not stated)	.	-1	i
Cc1ccc(-c2nnc(N3CCN(C(=O)CSc4nc(C)cc(C)n4)CC3)c3ccccc23)cc1	-11	1	+
NC(=O)CCCc1c[nH]c2ccccc12	79*	2	i
CCC(SC1=NCCS1)C(=O)Nc1ccc(-c2nc3ccc(C)cc3s2)cc1 (configuration not stated)	?	8	i
Cn1nnnc1SCC(=O)Nc1ccc(C(=O)O)cc1	-4	4	i
O=C(COc1ccccc1Cl)NCc1ccco1	21	6	i

Assay outcomes (PubChem BioAssay)
